The values that follow come from PubChem BioAssay (NCATS).

Values without a mark were called inactive. Results filed as inconclusive are left out. Active and inactive are the calls of the source. Unless noted, calls come from the whole dose curve; as a rule, active = well fitted curve in the direction sought with a large enough effect; inconclusive = small, poorly fitted or top-dose-only effect, or another doubt; inactive = no such curve, though single readings can be large; an effect the other way counts as inactive or inconclusive. A value given as a limit tells only on which side of the number the result lay.

For test [1], the target named is Lysosomal acid glucosylceramidase (Homo sapiens) (UniProt P04062). Kind of test: Glucocerebrosidase-p2 (AID 348; in the data active = potency below about 10 µM; note: potency is the fitted concentration of half-maximal effect). The settings on record: purified GBA, blue fluorogenic substrate, 40 min. The essentials: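 Compounds titrated from 0.6 nM upwards against 0.2 nM enzyme in pH 5.9 citric acid/KH2PO4, taurocholate, tween-20; blue fluorogenic substrate 80 uM, 40 min room temperature, stopped and read Ex 365/Em 440 for AC50.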
Lysosomal acid glucosylceramidase (Homo sapiens), sequence (P04062 whole entry, looked up): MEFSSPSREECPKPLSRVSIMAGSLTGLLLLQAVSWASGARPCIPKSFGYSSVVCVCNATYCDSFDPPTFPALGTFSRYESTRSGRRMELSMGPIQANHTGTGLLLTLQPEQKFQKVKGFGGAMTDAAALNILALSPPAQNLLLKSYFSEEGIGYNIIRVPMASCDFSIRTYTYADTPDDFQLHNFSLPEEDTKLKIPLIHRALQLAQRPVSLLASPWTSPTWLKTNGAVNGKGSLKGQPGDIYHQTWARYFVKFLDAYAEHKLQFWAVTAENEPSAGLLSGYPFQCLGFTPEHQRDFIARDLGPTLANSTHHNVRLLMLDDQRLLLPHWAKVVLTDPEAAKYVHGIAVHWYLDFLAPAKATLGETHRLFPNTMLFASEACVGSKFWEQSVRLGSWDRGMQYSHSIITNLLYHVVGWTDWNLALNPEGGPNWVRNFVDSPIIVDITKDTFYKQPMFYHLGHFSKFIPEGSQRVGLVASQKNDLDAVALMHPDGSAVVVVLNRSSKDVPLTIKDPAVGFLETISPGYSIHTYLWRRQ

Test [2] is described as follows: AP1 Signaling Pathway (AID 357; active = well fitted curve in either direction with a large enough effect, not every such curve was filed as active;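 note: ME-180 reporter cells stimulated with EGF at its EC50 level; % is set by controls: 0 for no effect and ±100 for the full control effect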). The conditions noted are these: ME-180 AP-1-bla reporter, EGF-induced, beta-lactamase ratio, 5 h; at 7.69 µM (top of the series) unless noted. The essentials: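 A ratiometric CCF4 readout (405 nm excitation; 460 and 530 nm emission) quantified AP-1-driven beta-lactamase in ME-180 cells after 5 h with compound and EC50 EGF; AC50 values were derived for activators and inhibitors.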

Test [3] deals with Cytochrome P450 1A2 (Homo sapiens) (UniProt P05177). The experiment in a line: p450-cyp1a2 (AID 410; calls by dose curve; note: potency is the fitted concentration of half-maximal effect;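 for activity change, negative = inhibition: -100% = full effect of reference inhibitor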). The essentials: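 Human CYP1A2 (20nM) demethylated Luciferin-ME at its Km (100uM) in 100mM KPO4. After 10 min compound preincubation, NADPH regeneration ran the reaction 60 min at room temperature. Luciferin was read by luminescence, normalized to 57 uM furafylline.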
Cytochrome P450 1A2 (Homo sapiens), sequence (P05177 whole entry, looked up): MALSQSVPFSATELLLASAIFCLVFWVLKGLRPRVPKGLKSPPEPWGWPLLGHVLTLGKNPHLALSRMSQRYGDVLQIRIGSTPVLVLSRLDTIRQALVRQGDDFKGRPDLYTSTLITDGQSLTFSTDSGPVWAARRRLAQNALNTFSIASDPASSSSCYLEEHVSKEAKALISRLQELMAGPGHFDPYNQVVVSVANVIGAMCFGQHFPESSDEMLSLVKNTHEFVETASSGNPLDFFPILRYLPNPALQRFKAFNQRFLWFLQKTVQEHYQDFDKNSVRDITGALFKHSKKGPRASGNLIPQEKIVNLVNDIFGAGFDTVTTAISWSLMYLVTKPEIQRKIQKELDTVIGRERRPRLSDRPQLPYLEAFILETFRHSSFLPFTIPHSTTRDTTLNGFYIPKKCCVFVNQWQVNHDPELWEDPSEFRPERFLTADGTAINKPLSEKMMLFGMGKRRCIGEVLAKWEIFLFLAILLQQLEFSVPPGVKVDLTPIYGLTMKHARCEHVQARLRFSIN
Test [4] in a line: NFAT Signaling Pathway (AID 444; active = well fitted curve in either direction with a large enough effect, not every such curve was filed as active;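 note: carbachol stimulus at about its EC50 of 1 µM final; % is set by controls: 0 for no effect and ±100 for the full control effect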). The conditions noted are these: Jurkat NFAT-bla M1, carbachol, beta-lactamase ratio, 5 h; at 7.69 µM (top of the series) unless noted. The essentials: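 Read-out: CCF4 FRET ratio (460 nm/530 nm) after 1 h RT dye loading, used for %activity and AC50 from titration series. Cells: Jurkat NFAT-β-lactamase/M1 line, treated with compound plus 1 uM carbachol for 5 h, 37 °C.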

The nature of test [5]: Stat Signaling Pathway (AID 446; active = well fitted curve in either direction with a large enough effect, not every such curve was filed as active;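 note: ME-180 cervical cancer cells given 40 pM IL-6 alongside compound; SIE-controlled beta-lactamase reporter measured as 460/530 nm FRET emission ratio; % is set by controls: 0 for no effect and ±100 for the full control effect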). The settings on record: ME-180 SIE beta-lactamase reporter, IL-6 stimulated, 5 h; at 7.69 µM (top of the series) unless noted. An outline of the steps:
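Reporter line: ME-180 cervical carcinoma, SIE-beta-lactamase. Treatment: compound with 40 pM IL-6, 5 hrs, 37 C, in low-serum OPTI-MEM with 10 mM HEPES pH 7.3. Detection: 460/530 nm fluorescence.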

The target in test [6] is Glucocorticoid receptor (Homo sapiens) (UniProt P04150). Kind of test: GR-GFP Redistribution (AID 450;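 active = compounds whose dose series gives a full or clear partial fitted curve of increased nuclear translocation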; note: potency is the fitted concentration of half-maximal effect). The conditions noted are these: U2OS GR-GFP nuclear translocation, laser cytometry, 2 h.
Glucocorticoid receptor (Homo sapiens), sequence (P04150 whole entry, looked up): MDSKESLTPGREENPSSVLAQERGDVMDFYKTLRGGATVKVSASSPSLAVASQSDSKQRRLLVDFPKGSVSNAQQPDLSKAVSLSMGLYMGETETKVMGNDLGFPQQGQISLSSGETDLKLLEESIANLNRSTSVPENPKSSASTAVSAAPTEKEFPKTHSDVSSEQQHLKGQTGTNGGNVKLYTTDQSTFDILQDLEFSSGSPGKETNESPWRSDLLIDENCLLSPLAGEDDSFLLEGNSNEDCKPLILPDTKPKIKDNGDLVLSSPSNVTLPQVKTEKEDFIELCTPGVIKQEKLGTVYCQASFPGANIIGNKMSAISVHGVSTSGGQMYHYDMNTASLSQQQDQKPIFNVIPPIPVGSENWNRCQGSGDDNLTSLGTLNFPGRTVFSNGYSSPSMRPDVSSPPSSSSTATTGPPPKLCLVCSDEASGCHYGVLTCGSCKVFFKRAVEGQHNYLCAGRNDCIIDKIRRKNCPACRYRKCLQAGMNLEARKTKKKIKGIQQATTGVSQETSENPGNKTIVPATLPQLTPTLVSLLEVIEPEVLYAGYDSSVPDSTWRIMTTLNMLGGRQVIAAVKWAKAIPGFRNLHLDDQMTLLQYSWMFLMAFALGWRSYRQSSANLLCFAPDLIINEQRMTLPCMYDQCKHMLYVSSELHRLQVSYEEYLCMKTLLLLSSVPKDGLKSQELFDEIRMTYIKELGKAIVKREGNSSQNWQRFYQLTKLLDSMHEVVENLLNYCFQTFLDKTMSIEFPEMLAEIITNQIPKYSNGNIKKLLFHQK
Test [7] shares this target. Kind of test: GR-EFC Redistribution (AID 451; calls by dose curve; note: potency is the fitted concentration of half-maximal effect). The settings on record: CHO-K1 GR-EFC translocation, beta-gal luminescence, 2 h. The essentials:
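Translocation of GR-ED fusion to nuclear EA restores b-gal, read by luminescence after 1 h room-temperature detection. Engineered CHO-K1 biosensor cells, 1,000/well, exposed 2 h at 37 C to titrations up to 46 uM final.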

Test [8] deals with Mitogen-activated protein kinase 10 (Mus musculus) (UniProt Q61831). Kind of test: JNK3 AlphaScreen Assay (AID 530; active = well fitted curve in either direction with a large enough effect, not every such curve was filed as active;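 note: kinase came from lysate of stimulated human HepG2 cells; signal reports phosphorylation of biotinylated GST-cJun 1-79 at Ser73 with 10 µM ATP; % is set by controls: 0 for no effect and ±100 for the full control effect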). An outline of the steps: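 Room-temperature AlphaScreen kinase assay; pre-activated HepG2 lysate as JNK3 source, biotin-GST-cJun(1-79) substrate, 10 uM ATP, compound 15 min preincubation.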
(Alpha assays give light when donor and acceptor beads are brought close together.)

The target of test [9] is 3',5'-cyclic-AMP phosphodiesterase 4B (Homo sapiens) (UniProt Q07343). Kind of test: qHTS Assay for Inhibitors of PDE-IV (AID 607; active = well fitted activation curve with a large enough effect in the main read-out, with a control signal flat, not every such curve was filed as active; note: % of control where 0% means no effect). The essentials:
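Cell-based read-out of cAMP via a modified cyclic nucleotide-gated channel and membrane potential dye (535/590 nm) in HEK293 cells expressing PDE4 endogenously. Compounds tested up to 22.9 uM final; 100 uM RO 20-1724 reference.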
In general terms: Quantitative high-throughput screening tests each substance at several concentrations.

The target of test [10] is Cytochrome P450 3A4 (Homo sapiens) (UniProt P08684). The experiment in a line: qHTS Assay for Activators of Cytochrome P450 3A4 (AID 885). Note: nearly all actives have a fitted effect of over 65% in size. The essentials:
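Signal was normalized against complete inhibition by 57 uM ketoconazole. The reaction used 20nM CYP3A4 with 25uM Luciferin-PPXE, 10-min compound preincubation and a 60-min NADPH-supported step at RT.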

Test [11] has as its target Dual specificity protein kinase CLK4 (Homo sapiens) (UniProt Q9HAZ1). The experiment in a line: qHTS Assay for Inhibitors of CDC-like Kinase 4 (Kinase-Glo Assay) (AID 1770). Note: nearly all actives have a fitted effect of over 65% in size. Note: potency is the fitted concentration of half-maximal effect. The essentials: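 Substrate mix (RS peptide 100 uM, ATP 1 uM) dispensed, compound pinned in, then Clk4 added to 25 nM final. Incubated 4.5 h at RT; Kinase-Glo reagent added, luminescence read after 5 min.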

Test [12] shares this target. Kind of test: qHTS Assay for Inhibitors of CDC-like Kinase 4 (ADP-FP Assay) (AID 1795).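 Note: recombinant human CLK4 phosphorylating RS repeat peptide at 1 µM ATP; % is set by controls: 0 for no effect and ±100 for the full control effect; nearly all actives have a fitted effect of over 60% in size.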 The essentials: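 Clk4 6.25 nM; RS peptide 100 uM; ATP 1 uM; 25 mM Tris pH 7.5, 10 mM MgCl2; 1 h reaction. ADP detected via antibody/orange tracer FP displacement; TG003 positive control.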
Test [13] is described as follows: Primary qHTS for small molecule stabilizers of the endoplasmic reticulum resident proteome: Secreted ER Calcium Modulated Protein (SERCaMP) assay (AID 1508630). Note: % is set by controls: 0 for no effect and ±100 for the full control effect. An outline of the steps:
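GLuc-SERCaMP-expressing SH-SY5Y cells, pretreated 16 h with compound, are challenged with thapsigargin to empty ER calcium stores; after 4 h, coelenterazine is added directly to the medium and luminescence is imaged.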

The target of test [14] is Dual specificity protein kinase CLK4 (Homo sapiens) (UniProt Q9HAZ1). Kind of test: qHTS Assay for Inhibitors of CDC-like Kinase 4 (ADP-Glo Assay) (AID 1771). Note: potency is the fitted concentration of half-maximal effect; nearly all actives have a fitted effect of over 70% in size. An outline of the steps: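 Clk4 (25 nM) was incubated 1 hr at room temperature with 100 uM RS repeat peptide and 1 uM ATP in buffer with 2 mM MgCl2, 0.5 mM EGTA, 2.5 mM DTT. ADP formed was quantified by ADP-Glo luminescence.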
Dual specificity protein kinase CLK4 (Homo sapiens), sequence (Q9HAZ1 whole entry, looked up): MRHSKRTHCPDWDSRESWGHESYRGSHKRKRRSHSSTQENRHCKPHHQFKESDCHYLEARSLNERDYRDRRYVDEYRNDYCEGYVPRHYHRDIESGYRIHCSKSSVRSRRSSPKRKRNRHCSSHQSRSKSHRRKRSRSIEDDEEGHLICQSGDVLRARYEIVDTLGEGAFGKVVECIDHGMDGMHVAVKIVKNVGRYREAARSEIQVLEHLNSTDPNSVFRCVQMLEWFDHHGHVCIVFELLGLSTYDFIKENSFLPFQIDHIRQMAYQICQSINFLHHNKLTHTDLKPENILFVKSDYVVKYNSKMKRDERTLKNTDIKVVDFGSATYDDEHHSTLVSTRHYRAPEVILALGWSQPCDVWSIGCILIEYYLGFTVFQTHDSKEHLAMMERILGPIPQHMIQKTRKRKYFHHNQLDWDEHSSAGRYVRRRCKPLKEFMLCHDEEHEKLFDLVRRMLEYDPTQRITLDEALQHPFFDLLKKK

The target of test [15] is Ubiquitin carboxyl-terminal hydrolase 1 (Homo sapiens) (UniProt O94782). Kind of test: Inhibitors of USP1/UAF1: Pilot qHTS (AID 504865).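 Note: rhodamine fluorescence freed from ubiquitin-rhodamine substrate followed over time; top concentration of the series differs between compounds; % is set by controls: 0 for no effect and ±100 for the full control effect; nearly all actives have a fitted effect of over 35% in size.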 The essentials:
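In 50mM HEPES pH 7.8 containing 0.5mM EDTA, 1mM TCEP, 0.1 mg/ml BSA and 0.01% Tween-20, 1nM USP1/UAF1 is exposed to compound for 15 min, then Ub-Rho (150nM final) is added and fluorescence is read over time.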

In test [16] the target is Cytochrome P450 3A4 (Homo sapiens) (UniProt P08684). Kind of test: qHTS Assay for Inhibitors and Substrates of Cytochrome P450 3A4 (AID 884). Note: potency is the fitted concentration of half-maximal effect; nearly all actives have a fitted effect of over 50% in size. An outline of the steps:
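20 nM human CYP3A4 with 25 uM Luciferin-PPXE (at KM) in 200 mM KPO4, preincubated 10 min with compound; NADPH regeneration started a 60 min RT reaction. Luciferin detected by luminescence, normalized to 57 uM ketoconazole as full inhibition.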

Test [17] addresses Cytochrome P450 2C9 (Homo sapiens) (UniProt P11712). The experiment in a line: qHTS Assay for Inhibitors and Substrates of Cytochrome P450 2C9 (AID 883). Note: potency is the fitted concentration of half-maximal effect; nearly all actives have a fitted effect of over 60% in size. The essentials: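 Luminescent read-out of deoxyluciferin hydroxylation, normalized to 57uM sulphaphenazole (AC100). Reaction: 10nM enzyme, 100uM Luciferin-H (equal to KM), 25mM KPO4, 10 min compound preincubation, then 60 min with NADPH regeneration, both at 37C.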

Test [18] concerns the target Cytochrome P450 2C19 (Homo sapiens) (UniProt P33261). The experiment in a line: qHTS Assay for Inhibitors and Substrates of Cytochrome P450 2C19 (AID 899). Note: potency is the fitted concentration of half-maximal effect; nearly all actives have a fitted effect of over 60% in size. The essentials:
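Luminescence readout of luciferin formed from 10uM Luciferin-H EGE (KM level) by 5 nM CYP2C19 in 50mM KPO4. 60 min NADPH-driven reaction at 37C after 10 min compound preincubation; data scaled to 57uM ketoconazole inhibition.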

The target of test [19] is Cytochrome P450 2D6 (Homo sapiens) (UniProt P10635). Kind of test: qHTS Assay for Inhibitors and Substrates of Cytochrome P450 2D6 (AID 891). Note: potency is the fitted concentration of half-maximal effect; nearly all actives have a fitted effect of over 60% in size. An outline of the steps:
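Human CYP2D6 (5 nM) with 30 uM Luciferin-ME EGE (at Km) in 100 mM KPO4, compound preincubated 10 min, then NADPH regeneration system for 60 min at room temperature. Luciferin read by luminescence; normalized to 1.43 uM quinidine.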

Ubiquitin carboxyl-terminal hydrolase 1 (Homo sapiens), sequence (O94782 whole entry, looked up): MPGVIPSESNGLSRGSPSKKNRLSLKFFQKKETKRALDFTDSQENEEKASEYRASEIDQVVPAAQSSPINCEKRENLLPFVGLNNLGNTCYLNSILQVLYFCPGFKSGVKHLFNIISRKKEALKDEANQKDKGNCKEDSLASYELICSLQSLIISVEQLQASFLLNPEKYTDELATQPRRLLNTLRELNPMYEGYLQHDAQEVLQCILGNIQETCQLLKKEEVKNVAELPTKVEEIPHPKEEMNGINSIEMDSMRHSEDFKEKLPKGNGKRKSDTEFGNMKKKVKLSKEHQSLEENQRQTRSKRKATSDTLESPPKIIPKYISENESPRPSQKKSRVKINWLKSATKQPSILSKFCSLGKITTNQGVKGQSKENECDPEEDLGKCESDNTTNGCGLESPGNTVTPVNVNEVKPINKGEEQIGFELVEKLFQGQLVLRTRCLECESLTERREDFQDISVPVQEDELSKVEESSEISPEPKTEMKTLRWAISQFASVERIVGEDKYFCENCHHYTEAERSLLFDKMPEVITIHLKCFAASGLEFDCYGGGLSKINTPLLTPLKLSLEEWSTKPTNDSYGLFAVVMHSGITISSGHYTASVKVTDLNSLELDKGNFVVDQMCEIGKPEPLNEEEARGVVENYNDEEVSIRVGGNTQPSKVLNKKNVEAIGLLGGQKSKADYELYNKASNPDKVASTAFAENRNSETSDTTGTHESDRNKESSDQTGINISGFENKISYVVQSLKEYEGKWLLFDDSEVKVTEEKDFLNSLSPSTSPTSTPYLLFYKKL
Cytochrome P450 3A4 (Homo sapiens), sequence (P08684 whole entry, looked up): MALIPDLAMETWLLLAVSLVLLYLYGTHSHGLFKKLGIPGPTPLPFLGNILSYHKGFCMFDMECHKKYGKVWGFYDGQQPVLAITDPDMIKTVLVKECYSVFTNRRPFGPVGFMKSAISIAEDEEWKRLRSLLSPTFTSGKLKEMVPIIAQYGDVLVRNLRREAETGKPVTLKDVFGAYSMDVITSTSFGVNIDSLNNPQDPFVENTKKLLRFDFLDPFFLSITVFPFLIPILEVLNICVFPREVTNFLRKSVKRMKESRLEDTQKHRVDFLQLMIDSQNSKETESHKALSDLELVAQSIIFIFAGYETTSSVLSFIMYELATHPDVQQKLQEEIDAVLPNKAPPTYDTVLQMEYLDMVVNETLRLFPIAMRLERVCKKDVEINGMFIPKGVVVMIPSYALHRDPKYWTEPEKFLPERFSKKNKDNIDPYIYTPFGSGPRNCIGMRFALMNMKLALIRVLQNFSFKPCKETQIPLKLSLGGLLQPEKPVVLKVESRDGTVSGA
3',5'-cyclic-AMP phosphodiesterase 4B (Homo sapiens), sequence (Q07343 whole entry, looked up): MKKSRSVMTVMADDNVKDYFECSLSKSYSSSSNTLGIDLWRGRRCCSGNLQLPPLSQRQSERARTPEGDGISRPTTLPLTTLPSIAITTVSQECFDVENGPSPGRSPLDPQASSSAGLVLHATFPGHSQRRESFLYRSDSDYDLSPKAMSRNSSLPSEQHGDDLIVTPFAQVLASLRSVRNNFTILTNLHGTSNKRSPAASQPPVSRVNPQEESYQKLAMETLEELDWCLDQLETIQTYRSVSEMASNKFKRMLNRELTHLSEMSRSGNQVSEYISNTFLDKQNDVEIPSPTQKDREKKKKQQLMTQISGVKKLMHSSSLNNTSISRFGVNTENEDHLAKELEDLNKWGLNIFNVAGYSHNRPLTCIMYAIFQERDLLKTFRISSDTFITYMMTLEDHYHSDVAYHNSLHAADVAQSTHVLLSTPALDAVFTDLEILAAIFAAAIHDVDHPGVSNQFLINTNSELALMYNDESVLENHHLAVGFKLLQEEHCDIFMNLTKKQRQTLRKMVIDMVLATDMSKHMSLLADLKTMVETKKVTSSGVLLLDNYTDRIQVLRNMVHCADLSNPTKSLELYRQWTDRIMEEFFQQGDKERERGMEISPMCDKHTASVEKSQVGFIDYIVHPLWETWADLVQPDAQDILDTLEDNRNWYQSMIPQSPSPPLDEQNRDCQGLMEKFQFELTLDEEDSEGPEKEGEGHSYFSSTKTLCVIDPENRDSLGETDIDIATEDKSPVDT
Cytochrome P450 2C19 (Homo sapiens), sequence (P33261 whole entry, looked up): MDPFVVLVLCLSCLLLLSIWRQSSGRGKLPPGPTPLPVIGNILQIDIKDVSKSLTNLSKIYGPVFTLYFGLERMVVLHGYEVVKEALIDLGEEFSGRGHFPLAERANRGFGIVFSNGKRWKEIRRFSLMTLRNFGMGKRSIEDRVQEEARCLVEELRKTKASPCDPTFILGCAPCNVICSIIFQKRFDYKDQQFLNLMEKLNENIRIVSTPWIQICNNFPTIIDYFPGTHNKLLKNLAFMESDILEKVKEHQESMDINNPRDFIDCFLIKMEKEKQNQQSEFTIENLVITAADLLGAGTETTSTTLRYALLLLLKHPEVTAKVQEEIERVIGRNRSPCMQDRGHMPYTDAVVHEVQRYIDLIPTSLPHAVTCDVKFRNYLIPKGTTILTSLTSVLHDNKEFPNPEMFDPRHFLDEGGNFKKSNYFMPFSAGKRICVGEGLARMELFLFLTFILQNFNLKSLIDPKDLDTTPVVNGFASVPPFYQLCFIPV

As for `COc1ccccc1CNc1cc(-c2ccoc2)ncn1`, the Potency in test [1] was > 11.4 µM; in [3] it was 15.8 µM (active); in [6], > 46 µM; in test [7] it was > 46 µM. Further, the activity change, negative = inhibition was -15.7% in [2] and -9.53% in test [4]. Besides, in test [5], the activity, negative = inhibition is 6.29%. Moreover, the Potency result in test [8], in test [9], in test [10], in test [11] and in [12] was “inactive” throughout. Also, the result in [13] was inactive.

In the case of `CC(=O)NCCNc1ncnc2ccc(-c3ccccc3Cl)cc12`, the Potency in [1] was > 11.4 µM; in test [6], > 46 µM; in [7] it was > 46 µM; in [11], 15.8 µM (active); in test [14], 15.8 µM (active). Besides, the activity change, negative = inhibition in test [4] was -0.746%. Also, the activity, negative = inhibition in test [5] was -1.74%. Further, the Potency entry in test [8], in test [10] and in [15] was “inactive” in each case. The outcome in [13] was inactive.

Consider `COc1ccc(CNc2nc(-c3cccc(C#N)c3)nc3ccccc23)c(OC)c1`, for which the Potency in test [1] is > 11.4 µM; in [3] it was 2.51 µM (active); in [6], > 46 µM; in test [7], > 46 µM; in test [16] it was 2.51 µM (active). Moreover, the activity change, negative = inhibition in test [2] was -19.2%. Moreover, the activity, negative = inhibition in [5] was -10.1%. Besides, the Potency entry in test [8], in test [10], in test [11], in [12] and in test [15] was “inactive” in each case. Also, in test [13], the outcome was inactive.

`COc1ccccc1CCn1c(=O)c(-c2cccs2)nc2cncnc21`: the Potency is > 11.4 µM in test [1]; 2 µM (active) in test [3]; > 9.22 µM in [6]; > 46 µM in [7]; 2.51 µM (active) in test [17]; 3.16 µM (active) in [16]. Also, in test [18], the Potency is 2 µM (active). The activity change, negative = inhibition in test [2] is -29.2%; in test [4] it was -5.89%. Further, in test [5], the activity, negative = inhibition was -0.377%. The Potency entry in test [8], in [10], in test [11], in test [12] and in test [15] was “inactive” throughout. In [13], the outcome was inactive.

Take `COc1ccc(Nc2ncc3nc(-c4cccs4)c(=O)n(Cc4cccc(OC)c4)c3n2)cc1`: the Potency in test [1] is > 11.4 µM; in test [6], > 9.22 µM. The activity change, negative = inhibition is -12.3% in test [2] and -11.6% in [4]. In addition, the Potency entry in test [3], in [8], in test [9], in test [11], in [12] and in test [15] was “inactive” throughout. In [5], the activity, negative = inhibition is -8.74%. In test [13], the outcome was inactive.

In the case of `O=c1cnc2cnc(Oc3cccc(Cl)c3)nc2n1CCc1ccccc1`, the Potency is > 11.4 µM in test [1]; > 9.22 µM in test [6]; > 46 µM in test [7]; 2.24 µM (active) in test [11]; 3.55 µM (active) in [14]. For the same compound, the activity, negative = inhibition in test [5] is -20.1%. The Potency entry in test [8], in test [9] and in test [15] was “inactive” in each case. For the same compound, the result in test [13] was inactive.

`COc1ccc2[nH]cc(CCNc3ncnc4ccc(-c5c(C)noc5C)cc34)c2c1`: the Potency in test [1] is > 11.4 µM; in [3], 7.94 µM (active); in [6], > 46 µM; in test [7], > 46 µM; in test [16], 3.16 µM (active); in test [19], 6.31 µM (active). Besides, the Potency in test [18] was 3.98 µM (active); in [11] it was 7.94 µM (active); in test [14], 5.01 µM (active). Moreover, the Potency entry in test [8], in test [9], in test [10] and in [15] was “inactive” throughout. Further, in [13], the result was inactive.
